Screening data as filed in PubChem.
The list is not random: actives were taken first. Their share in the collection is about 11%.
HP1b binding inh – blocks HP1-beta chromodomain binding to methylated histone tails | AlphaScreen HP1-beta / biotin-H3K9me3 peptide binding | Potency, µM (doses to about 114 µM), most hits filed as inhibitors | P83916 | actives 0.56% (n = 390,000); note: nearly all actives have a fitted effect of over 70% in size
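AlphaScreen: HP1-beta (50 nM) preformed 30 min with biotin-H3(1-18)K9me3 peptide (50 nM) in PBS pH 7.4, 0.01% Tween-20. Compound added for 30 min at RT, then streptavidin donor/nickel chelate acceptor beads (10 ug/mL) for 30 min.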
L3MBTL1 block – blocks human L3MBTL1; Q9Y468; AlphaScreen L3MBTL1–H3K9me1 peptide binding; Potency, µM (highest dose often 57.1 µM), usual class: inhibitors; actives 0.66% (n = 230,000); note: nearly all actives have a fitted effect of over 60% in size
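L3MBTL1 50 nM + b-AHA-H3(1-15)K9me1 75 nM, 30 min RT; compound added, 30 min RT; streptavidin donor/Ni-chelate acceptor beads 10 ug/mL each final, 30 min RT dark; AlphaScreen read.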
JMJD2A Tudor – blocks the human JMJD2A Tudor domain; AlphaScreen JMJD2A-Tudor / H3K4me3 peptide binding; O75164; AID 504339; actives 4.4% (n = 390,000); Potency, µM (titrated, usually from 114 µM), actives largely listed as inhibitors; note: nearly all actives have a fitted effect of over 50% in size
G9a block – G9a (human) methyltransferase inhibition. G9a H3K9 monomethylation, AlphaScreen, 2 h. Potency, µM (titrated, usually from 102 µM), usual class: inhibitors. actives 8.8% (n = 350,000); note: nearly all actives have a fitted effect of over 75% in size
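Enzyme 20 nM + cpd, 15 min RT; add b-H3K9 pep 500 nM / SAM 20 uM; 2 h RT; anti-H3K9me1 Ab 0.5 ug/mL + SA donor / anti-rabbit acceptor beads 20 ug/mL each, 10 min; AlphaScreen read.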
BAZ2B inh – inhibitors of human BAZ2B bromodomain. AlphaScreen BAZ2B-H3K14Ac peptide displacement. Potency, µM (top dose mostly 114 µM), actives largely listed as inhibitors. actives 4.4% (n = 360,000). AID 504333; note: nearly all actives have a fitted effect of over 60% in size
Target sequence (Q9UIF8 whole entry, looked up): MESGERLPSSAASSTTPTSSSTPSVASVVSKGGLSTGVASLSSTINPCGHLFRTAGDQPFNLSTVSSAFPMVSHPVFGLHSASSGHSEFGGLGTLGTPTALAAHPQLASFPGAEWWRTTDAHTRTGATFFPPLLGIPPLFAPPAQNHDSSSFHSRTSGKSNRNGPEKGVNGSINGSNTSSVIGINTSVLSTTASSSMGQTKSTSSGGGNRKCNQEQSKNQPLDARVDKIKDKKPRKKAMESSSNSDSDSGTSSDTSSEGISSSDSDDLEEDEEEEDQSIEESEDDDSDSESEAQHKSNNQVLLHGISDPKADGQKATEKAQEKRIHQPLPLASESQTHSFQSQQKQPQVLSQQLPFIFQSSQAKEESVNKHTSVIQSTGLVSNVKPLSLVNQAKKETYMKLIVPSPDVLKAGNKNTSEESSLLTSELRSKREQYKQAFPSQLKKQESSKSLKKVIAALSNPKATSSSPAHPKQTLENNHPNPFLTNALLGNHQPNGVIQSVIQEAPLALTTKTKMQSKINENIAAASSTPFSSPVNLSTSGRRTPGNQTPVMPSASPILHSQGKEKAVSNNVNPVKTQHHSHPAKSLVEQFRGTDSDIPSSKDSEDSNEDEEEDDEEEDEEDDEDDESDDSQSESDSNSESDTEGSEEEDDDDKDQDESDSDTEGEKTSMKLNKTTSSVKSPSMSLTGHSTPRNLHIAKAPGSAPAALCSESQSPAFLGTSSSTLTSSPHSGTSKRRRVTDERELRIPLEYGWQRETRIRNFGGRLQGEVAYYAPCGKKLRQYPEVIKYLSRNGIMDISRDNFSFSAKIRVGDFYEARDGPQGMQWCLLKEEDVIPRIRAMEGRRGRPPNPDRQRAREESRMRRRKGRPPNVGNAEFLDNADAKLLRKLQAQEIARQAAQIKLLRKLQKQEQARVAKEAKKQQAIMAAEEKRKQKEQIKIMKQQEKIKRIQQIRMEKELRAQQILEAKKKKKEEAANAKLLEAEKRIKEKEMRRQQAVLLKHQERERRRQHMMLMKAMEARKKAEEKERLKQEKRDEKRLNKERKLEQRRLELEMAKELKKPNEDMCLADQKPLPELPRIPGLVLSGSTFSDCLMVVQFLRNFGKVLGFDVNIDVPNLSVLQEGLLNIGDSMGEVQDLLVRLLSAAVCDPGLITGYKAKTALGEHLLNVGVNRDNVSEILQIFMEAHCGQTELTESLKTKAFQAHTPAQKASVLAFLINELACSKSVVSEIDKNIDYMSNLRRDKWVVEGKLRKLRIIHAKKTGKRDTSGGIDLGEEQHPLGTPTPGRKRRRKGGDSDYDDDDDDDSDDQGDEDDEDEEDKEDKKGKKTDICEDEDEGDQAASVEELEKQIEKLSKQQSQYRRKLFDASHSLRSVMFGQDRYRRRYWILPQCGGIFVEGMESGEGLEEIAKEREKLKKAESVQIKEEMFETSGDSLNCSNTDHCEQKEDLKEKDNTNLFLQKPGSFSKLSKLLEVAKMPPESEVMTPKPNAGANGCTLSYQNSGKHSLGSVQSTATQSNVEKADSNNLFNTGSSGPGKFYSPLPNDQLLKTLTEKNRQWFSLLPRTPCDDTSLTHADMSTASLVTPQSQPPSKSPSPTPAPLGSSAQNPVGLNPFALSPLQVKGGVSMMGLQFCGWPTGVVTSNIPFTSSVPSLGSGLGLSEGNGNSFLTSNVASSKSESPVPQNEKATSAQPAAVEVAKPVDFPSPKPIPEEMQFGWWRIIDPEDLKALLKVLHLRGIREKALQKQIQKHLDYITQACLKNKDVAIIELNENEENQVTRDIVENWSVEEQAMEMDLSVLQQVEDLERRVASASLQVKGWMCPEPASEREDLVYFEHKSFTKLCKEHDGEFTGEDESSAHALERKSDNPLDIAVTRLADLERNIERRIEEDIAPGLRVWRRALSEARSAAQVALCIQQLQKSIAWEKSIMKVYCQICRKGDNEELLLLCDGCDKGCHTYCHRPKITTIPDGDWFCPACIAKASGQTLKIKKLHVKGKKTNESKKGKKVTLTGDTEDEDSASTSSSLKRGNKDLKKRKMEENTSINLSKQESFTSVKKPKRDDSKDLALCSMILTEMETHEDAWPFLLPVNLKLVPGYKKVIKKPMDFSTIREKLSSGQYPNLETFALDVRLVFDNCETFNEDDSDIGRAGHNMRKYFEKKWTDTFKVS
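AlphaScreen luminescence quantifies BAZ2B engagement of H3K14Ac peptide; the protein and biotinylated peptide are both at 50 nM final, buffer PBS pH 7.4 with 0.01% Tween-20, all steps at room temperature.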
PI5P4Ka inh – blocks human PI5P4K alpha kinase activity. P48426. PI5P4Kalpha enzyme, ADP-Glo luminescence, 60 min; active compounds read low. max response, %. actives 1.2% (n = 330,000). AID 652105; active = max response of -50% or lower; inconclusive = between -30% and -50%; inactive = -30% or higher; note: value at the top dose of about 77 µM
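Reactions run in 0.038 M HEPES pH 7.4, 0.28 mM EGTA, 0.1% CHAPS and 5% DMSO, with PI5P4Kalpha, substrate, compound and 5 microM ATP final, one hour at room temperature. Readout is ADP-Glo luminescence.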
Each line names hits and unclear results; the compound was inactive in the other large screens. Unless noted, calls come from the whole dose curve; as a rule, active = well fitted inhibition curve with a large enough effect; inconclusive = small, poorly fitted or top-dose-only effect; inactive = no such curve, though single readings can be large or run the other way.

COc1ccc(Nc2nc(-c3ccc(OC)cc3)cs2)cc1	none (no result: L3MBTL1 block)
O=C(Nc1nncs1)c1ccc2c(c1)OCO2	G9a block 50µM (no result: L3MBTL1 block)
Cc1ccc(S(=O)(=O)/N=S(/c2ccccc2)C(C)C)cc1 (stereo unspecified)	HP1b binding inh inconclusive, G9a block 4.47µM
CCc1nn2c(=O)cc(COc3ccc(/C=C4\C(=N)N5N=C(CC(C)C)SC5=NC4=O)cc3)nc2s1	JMJD2A Tudor 44.7µM, BAZ2B inh inconclusive (no result: L3MBTL1 block)
C#CCOCCOCCOCCNc1nc(N2CCN(C(=O)[C@H](CCCCN)n3cc([C@@H](N)CO)nn3)CC2)nc(N2CCN(C(=O)[C@H](Cc3cc4ccccc4[nH]3)n3cc([C@@H](N)CC(C)C)nn3)CC2)n1	BAZ2B inh 45µM (no result: HP1b binding inh, JMJD2A Tudor, PI5P4Ka inh)
CC(O)CN(Cc1cccc(Cl)c1)CC(C)O (stereo unspecified)	JMJD2A Tudor 3.5µM, G9a block inconclusive, BAZ2B inh 56µM (no result: L3MBTL1 block, PI5P4Ka inh)
O=C1CC(c2nnc(Cc3ccccc3Cl)o2)CN1c1ccccc1 (stereo unspecified)	none (no result: L3MBTL1 block, PI5P4Ka inh)
O=C(CC1C(=O)NCCN1Cc1cccc(F)c1)NCCCCCN1CCOCC1 (stereo unspecified)	G9a block 70.8µM (no result: L3MBTL1 block)
CC(=O)c1ccc(NS(=O)(=O)c2ccc(-n3cccn3)cc2)cc1	none (no result: L3MBTL1 block, PI5P4Ka inh)
CCNc1nc(C(=O)O)nc(N2CCOCC2)n1	JMJD2A Tudor 0.79µM, G9a block 4µM, BAZ2B inh 8.9µM
CN(C)c1ccc(CC(=O)c2nc3ccccc3s2)cc1	HP1b binding inh inconclusive, JMJD2A Tudor 18µM, G9a block inconclusive, BAZ2B inh 40µM
O=C(c1ccncc1)N1CCC[C@@]2(CCN(Cc3ccccc3)C2)C1	none (no result: HP1b binding inh, L3MBTL1 block, JMJD2A Tudor, BAZ2B inh, PI5P4Ka inh)
COc1ccc(N2CCN(CCNS(=O)(=O)c3ccc(C)cc3)CC2)cc1	G9a block 50µM (no result: L3MBTL1 block)
CCCNC(=O)c1ccc(-c2nc3ccccc3s2)s1	BAZ2B inh 4.5µM (no result: L3MBTL1 block)
CCc1ccc(OCc2cc(=O)n3cc(C)sc3n2)cc1	none (no result: L3MBTL1 block, PI5P4Ka inh)
CCC1Sc2ccc(S(=O)(=O)CCC(=O)N3CCc4ccccc43)cc2NC1=O (stereo unspecified)	none (no result: L3MBTL1 block, G9a block)
Cc1ccc(N2CCn3c2nc2c3c(=O)n(C/C=C/c3ccccc3)c(=O)n2C)cc1C	JMJD2A Tudor inconclusive, G9a block inconclusive, BAZ2B inh inconclusive (no result: L3MBTL1 block, PI5P4Ka inh)
CCN(CC)c1ccc(N=Cc2ccc(N(CC)CC)cc2O)cc1	HP1b binding inh inconclusive, JMJD2A Tudor 39.8µM, G9a block inconclusive, BAZ2B inh 17.8µM (no result: L3MBTL1 block)
CC(=O)CCc1ccc(OCC(O)CNCCOc2ccc(C)cc2)cc1 (stereo unspecified)	none (no result: L3MBTL1 block)
OCC(CO)(CO)N=Cc1c(O)ccc2ccccc12	L3MBTL1 block inconclusive, JMJD2A Tudor inconclusive, G9a block 1.4µM (no result: BAZ2B inh, PI5P4Ka inh)
COc1ccccc1C(=O)Nc1nnc(S(=O)(=O)N(C)c2ccc(Cl)cc2)s1	none (no result: L3MBTL1 block, PI5P4Ka inh)
COc1cccc(NC(=O)c2sc3nc(C)c(C(=O)Nc4ccc(C)cc4C)c(-c4ccc(C)o4)c3c2N)c1	none (no result: L3MBTL1 block, PI5P4Ka inh)
O=C(COc1ccc(F)cc1)Nc1ccc(OCc2cc(=O)n3ccsc3n2)cc1	none (no result: L3MBTL1 block, PI5P4Ka inh)
Cc1cccc(Cn2c(SCc3ccc(C(=O)NCc4ccccc4)cc3)nc3cccnc32)c1	none (no result: L3MBTL1 block, PI5P4Ka inh)
N#C/C(=C/c1cn(-c2ccccc2)nc1-c1cccc(OCc2ccccc2)c1)C(=O)NCCCn1ccnc1	HP1b binding inh inconclusive, L3MBTL1 block inconclusive, JMJD2A Tudor 40µM, BAZ2B inh 10µM
COc1ccc(NC2CCCN(Cc3cccc4cnccc34)C2)cc1 (stereo unspecified)	JMJD2A Tudor inconclusive, G9a block 45µM, BAZ2B inh 45µM
COc1ccc(C)cc1NC(=O)c1ccc2nc(Cc3ccccc3)oc2c1	none (no result: L3MBTL1 block, PI5P4Ka inh)
CCCCc1cc(=O)oc2cc(OCc3nn[nH]n3)ccc12	G9a block 56µM
CCOC(=O)c1c(C)[nH]c(C)c1S(=O)(=O)N1CCC(C(=O)NCc2ccccc2)CC1	none (no result: L3MBTL1 block, PI5P4Ka inh)
CC(=O)N1C(=O)CC(C)N(C(C)=O)c2ccc([N+](=O)[O-])cc21 (stereo unspecified)	JMJD2A Tudor inconclusive, G9a block 20µM
COc1ccccc1NC(=O)C(=N\O)/C(C)=N/O	JMJD2A Tudor inconclusive, G9a block 10µM
C/C(=C\C(=O)c1ccccc1)Nc1ccc(O)cc1	JMJD2A Tudor inconclusive, G9a block 28.2µM, BAZ2B inh inconclusive (no result: L3MBTL1 block)
O=C(Nc1n[nH]c(=S)s1)c1ccc2ccccc2c1	PI5P4Ka inh -55.2 (no result: L3MBTL1 block, G9a block)
Cc1cc(C(=O)Nc2ccccc2C(=O)O)ccc1NC(=O)COc1cccc(C)c1C	none (no result: L3MBTL1 block)
